Active and inactive are the calls of the source. Rule for the calls: active = hit-call score of the fitted dose curve at least 0.9, where 1 is the maximum; inactive = score below 0.9.

The target of this assay is Hepatocyte nuclear factor 3-beta (Homo sapiens) (UniProt Q9Y261). Put plainly: ATG_FoxA2_CIS: Attagene CIS-FACTORIAL HepG2 Assay for human Forkhead box A2 (FOXA2) (AID 2282942). The following applies: HepG2 cis-reporter transcription factor activity, 24 h; actives raise or lower the signal. Here is the method: ATG_CIS is a cell-based, multiplexed-readout assay that uses HepG2, a human liver cell line, with measurements taken at 24 hours after chemical dosing in a 24-well plate.ATG_FoxA2_CIS is one of 52 assay component(s) measured or calculated from the ATG_CIS assay. It is designed to make measurements of mRNA induction, a form of inducible reporter, as detected with fluorescence intensity signals by Reverse transcription polymerase chain reaction (RT-PCR) and Capillary electrophoresis technology.Data from the assay component ATG_FoxA2_CIS was analyzed into 1 assay endpoint. This assay endpoint, ATG_FoxA2_CIS, was analyzed with bidirectional fitting relative to DMSO as the negative control and baseline of activity. Using a type of inducible reporter, measures of mRNA for gain or loss-of-signal activity can be used to understand the reporter gene at the transcription factor-level as they relate to the gene FOXA2. Furthermore, this assay endpoint can be referred to as a primary readout, because this assay has produced multiple assay endpoints where this one serves a reporter gene function. To generalize the intended target to other relatable targets, this assay endpoint is annotated to the dna binding intended target family, where the subfamily is forkhead box protein.
Chain of Hepatocyte nuclear factor 3-beta (Homo sapiens) (Q9Y261 whole entry, looked up): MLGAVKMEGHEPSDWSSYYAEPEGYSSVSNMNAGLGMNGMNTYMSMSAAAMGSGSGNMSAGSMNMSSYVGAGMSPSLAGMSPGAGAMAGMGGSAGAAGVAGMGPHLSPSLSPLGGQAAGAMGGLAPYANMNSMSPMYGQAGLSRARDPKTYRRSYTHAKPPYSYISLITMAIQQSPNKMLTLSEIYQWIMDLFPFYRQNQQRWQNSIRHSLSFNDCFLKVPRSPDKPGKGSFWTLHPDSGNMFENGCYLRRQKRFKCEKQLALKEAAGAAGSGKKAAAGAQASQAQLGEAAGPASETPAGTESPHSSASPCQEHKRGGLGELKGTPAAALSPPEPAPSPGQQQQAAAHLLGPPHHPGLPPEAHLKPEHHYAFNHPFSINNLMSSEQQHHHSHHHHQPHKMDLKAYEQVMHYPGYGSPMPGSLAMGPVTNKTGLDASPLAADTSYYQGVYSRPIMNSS
Human liver HepG2 cells are transiently transfected with multiple reporter transcription units (MRTUs) in 6-well plates using FuGene 6 reagent (Roche; 3 ml FuGene/1 mg DNA). The MRTU constructs are regulated by a cis-regulating element (promoter). […] A major difference between the CIS and TRANS system is that in CIS activities of endogenous TFs are measured, whereas the TRANS assay evaluates changes in activities of exogenous, chimeric NR-Gal4 proteins. […] At the end of 24 hour incubation, total RNA was isolated using TriZol reagent (Invitrogen). The isolated RNA is then reverse-transcribed using oligo(dT) primer and Mo-MLV reverse transcriptase (Invitrogen) with DNAse I (Ambion) treatment for 30 min. The one-tenth of the produced cDNA was amplified by PCR using Taq DNA polymerase (Invitrogen) and two reporter sequence-specific primers. The PCR products were fluorescently labeled by primer extension with 6-arboxyfluorescein (6-FAM) 5'-labeled reporter sequence-specific primer (2 min at 95 C, 20 s at 68 C and 10 min at 72 C) and these products were digested with 5U of HpaI (New England Biolabs) for 2h at 37 C. The fragments were purified using Qiaquick PCR columns (Qiagen), analyzed on an ABI 3130xL genetic analyzer (Applied Biosystems) with peak positions identified by using a set of X-rhodamine (ROX)-labeled MapMarker1000 molecular weight standards (BioVentures). The raw capillary electrophoresis data was processed using Attagraph software (Attagene).
Regarding `NCCCN1CCN(CCCN)CC1`, the result was inactive. For the compound `CCC(C)OC(=O)c1ccc(O)cc1` (stereo not given), the result was inactive. For `CCCCC/C=C\CCC=O`, the call was inactive. Still for that read-out and setting: the same measure for `OCCc1ccncc1`: “inactive”. As for `NC(=O)NNC(N)=O`, the compound was called inactive. As to `O=C(c1ccccc1)c1ccc(O)c(O)c1O`, the compound was called inactive. For the compound `O=C1Nc2ccccc2C1(c1ccc(O)cc1)c1ccc(O)cc1`, the compound was called inactive. With `CCCCCCCOC(=O)CCC`, the outcome was inactive.

Regarding `CCC(Cc1ccccc1)(C(=O)c1ccc(N2CCOCC2)cc1)N(C)C` (stereo not given), the outcome was inactive. Consider `COCCOCCOCCOCCOC`, for which the compound was called inactive.

Take `CCCC(C)CCC(C)=O` (stereo not given): the compound was called inactive. On the same count and under the same terms, the same measure for `CCOC(=O)[C@H](C)O`: “inactive”; for `CC(C)c1ccc2cc(C(C)C)ccc2c1`: “inactive”. Still for that read-out and setting: the same measure for `C=C(C)C(=O)OCCOc1ccccc1`: “inactive”; for `CCc1ccc2c(c1)C(=O)c1ccccc1C2=O`: “inactive”. Still for that read-out and setting: next, `O=C1CCCN1CCO`: “inactive”; `CC1OC1C1CCC2(C)OC2C1` (stereo not given): “inactive”. Consider `CCCCCC/C=C/C=O`, for which the compound was classed as inactive. Same read-out and setting: next, `CC1=CC[C@H](C(C)C)C=C1`: “inactive”; `Cc1cc(C)c(C(=O)O)c(C)c1`: “inactive”; `Cc1ccc([N+](=O)[O-])cc1S(=O)(=O)O`: “inactive”. On the same count and under the same terms, next, `CC1(C)S[C@@H]2[C@H](NC(=O)COc3ccccc3)C(=O)N2[C@H]1C(=O)O`: “inactive”; `O=C(O)c1ccccc1Nc1cccc(C(F)(F)F)c1`: “inactive”; `NC(=O)N=NC(N)=O`: “inactive”.

Take `CCOC(=O)c1ccccc1C(=C1C=C(Br)C(=O)C(Br)=C1)c1cc(Br)c(O)c(Br)c1`: the AC50 (commonly the concentration giving half of the maximal activity seen) is 43.6 µM (active).

As for `N#CCc1ccc(Cl)cc1Cl`, the call was inactive. Consider `C=COCCCC`, for which the outcome was inactive. Consider `CCOC(=O)CC(C(C)=O)C(C)=O`, for which the compound was called inactive.

For the compound `C=C1C2CCC(C2)C1(C)C` (stereo not given), the outcome was inactive. The same measure, in the same setting: next, `CC(C)(Oc1ccc(C2CC2(Cl)Cl)cc1)C(=O)O` (stereo not given): “inactive”. On to `CC(=O)[C@H]1[C@H](C#N)C[C@H]2[C@@H]3CC=C4C[C@@H](O)CC[C@]4(C)[C@H]3CC[C@@]21C`, for which the outcome was inactive.

Consider `O=C1CCCCCCCCCCC(=O)OCCO1`, for which the compound was classed as inactive. Consider `CC(CC=O)c1ccccc1` (stereo not given), for which the call was inactive. Still for that read-out and setting: next, `COc1ccc2nc(N)sc2c1`: “inactive”; `CN1C(=O)N(C)C(O)C1O` (stereo not given): “inactive”. The same measure, in the same setting: the same measure for `S=C(NC1CCCCC1)NC1CCCCC1`: “inactive”. Turning to `O=C1CC2CC1C1CCCC21` (stereo not given), the outcome was inactive.

`CC=CC(F)(F)C(F)(F)C(F)(F)F`: the outcome was inactive. For `CCOC(F)(F)C(F)(F)C(F)(F)C(F)(F)F`, the result was inactive. Consider `CC(C)(C)C(=O)C=Cc1ccc(Cl)cc1`, for which the AC50 was 178 µM (active).

For the origin of these results see PubChem BioAssay (EPA / NIEHS).
